Among the data in PubChem BioAssay (NCI) are growth values, retold here.

Test systems include SR leukemia; RPMI-8226 leukemia; OVCAR-8 ovarian; OVCAR-5 ovarian; OVCAR-4 ovarian; SK-OV-3 ovarian; OVCAR-3 ovarian; HS 578T breast; NCI/ADR-RES ovarian; T-47D breast; BT-549 breast; MDA-MB-435 melanoma; SW-620 colon; MCF7 breast; HCT-116 colon; HCC-2998 colon; KM12 colon; IGROV1 ovarian.
Experiment in all cases: NCI-60 one-dose screen, 48 h (100 = growth as untreated, 0 = no growth, -100 = all killed)
Common to all, as to conditions: 10 µM unless noted

SMILES strings stand for the structures. The panel holds about 83,000 compounds, 20% with a hit somewhere; the sample as a whole holds those more often.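 Single-concentration screen, 48 h exposure, 96-well plates. Endpoint: percent growth. Below 10 = active.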 Values without a mark were called inactive. The source made the active and inactive calls.

In the case of `Oc1ccccc1-c1nnc(SCc2ccc(O)c3ncccc23)n1-c1ccccc1`, the growth in the assay on SR leukemia was 25.2%; in the assay on RPMI-8226 leukemia it was 12.2%; in the assay on OVCAR-8 ovarian, 15.5%; with OVCAR-5 ovarian it was 33%; with OVCAR-4 ovarian, 16.3%; with SK-OV-3 ovarian, 8.88% (active). The growth is 18.7% in the assay with OVCAR-3 ovarian; 21.3% with HS 578T breast; 6.23% (active) in the assay on NCI/ADR-RES ovarian; 6.93% (active) with T-47D breast; 25.2% in the assay with BT-549 breast; 14.4% in the assay on MDA-MB-435 melanoma. For the same molecule, the growth with SW-620 colon was 14.9%; with MCF7 breast, 3.11% (active); with HCT-116 colon, 12.6%; in the assay with HCC-2998 colon, 29%; in the assay on KM12 colon it was 15.4%.

As to `CN1CCN(c2nc(-c3cnc4ccccc4n3)cc3ccccc23)CC1`, the growth is 1.45% (active) with SR leukemia; 56.7% in the assay with RPMI-8226 leukemia; 89.7% in the assay with OVCAR-8 ovarian; 91.1% in the assay on OVCAR-5 ovarian; 100% with OVCAR-4 ovarian; 92.1% in the assay on SK-OV-3 ovarian. The growth with HS 578T breast is 85.6%; in the assay on NCI/ADR-RES ovarian, 82.2%; with T-47D breast, 68.9%; with BT-549 breast it was 85.7%; with MDA-MB-435 melanoma it was 27.1%; in the assay on SW-620 colon, 11.5%. The growth in the assay with MCF7 breast is 54.9%; in the assay with HCT-116 colon, 21.4%; in the assay with HCC-2998 colon, -26.4% (active); with KM12 colon, 88.1%.

As to `C#C[C@]1(O)CC[C@H]2[C@@H]3CC=C4c5sc(Nc6nc(C)cc(OC)n6)nc5CC[C@]4(C)[C@H]3CC[C@@]21C`, the growth was 12.4% in the assay with SR leukemia; -0.189% (active) in the assay on RPMI-8226 leukemia; 73.3% in the assay with OVCAR-8 ovarian; 78.8% in the assay on OVCAR-5 ovarian; 88.4% with OVCAR-4 ovarian; 47.5% in the assay with SK-OV-3 ovarian. Also, the growth with IGROV1 ovarian was 66%; with HS 578T breast it was -6.82% (active); with NCI/ADR-RES ovarian, 62.7%; in the assay with BT-549 breast it was 48%; in the assay on MDA-MB-435 melanoma it was 34.7%; with SW-620 colon, 23.6%. Also, the growth was 8.47% (active) in the assay with MCF7 breast, 42.7% with HCT-116 colon, 80.9% with HCC-2998 colon and 46.1% in the assay on KM12 colon.

Turning to `COc1cc(O)c2c(c1)[C@H]1O[C@@H]1C[C@H](O)[C@H](O)C(=O)/C=C\C[C@H](C)OC2=O`, the growth is 22.3% with SR leukemia; 24.5% in the assay with RPMI-8226 leukemia; 59.3% in the assay on OVCAR-8 ovarian; 61.5% in the assay on OVCAR-5 ovarian; 27% in the assay on OVCAR-4 ovarian; 80.2% in the assay with SK-OV-3 ovarian. Besides, the growth in the assay with OVCAR-3 ovarian was 32.1%; in the assay with HS 578T breast, 76.6%; in the assay on NCI/ADR-RES ovarian it was 78.7%; in the assay with T-47D breast, 30.1%; in the assay on BT-549 breast, 2.6% (active); with MDA-MB-435 melanoma, 19.2%. Besides, the growth in the assay with SW-620 colon was 21.8%; in the assay on MCF7 breast it was 43.3%; in the assay with HCT-116 colon it was 27.7%; in the assay on HCC-2998 colon, 65.1%; in the assay with KM12 colon it was 90.4%.

On to `CCOc1c(C#N)c(Nc2ccc(S(N)(=O)=O)cc2)c(C#N)c2nnc(C)n12`, for which the growth with SR leukemia is 100%; in the assay on RPMI-8226 leukemia, 107%; in the assay with OVCAR-8 ovarian, 99.4%; in the assay with OVCAR-5 ovarian it was 107%; with OVCAR-4 ovarian it was 117%; with SK-OV-3 ovarian, 102%. The growth is 114% in the assay with OVCAR-3 ovarian; 102% in the assay on HS 578T breast; 105% in the assay with NCI/ADR-RES ovarian; 104% in the assay on T-47D breast; 97.6% in the assay on BT-549 breast; 108% with MDA-MB-435 melanoma. In addition, the growth is 108% with SW-620 colon; 97.2% with MCF7 breast; 116% with HCT-116 colon; 106% in the assay on HCC-2998 colon; 103% with KM12 colon.

Take `COc1cc(/C=C/C(=O)c2ccc(NC(=O)CSc3nnc(-c4ccc5nc(-c6ccccc6)[nH]c5c4)o3)cc2)cc(OC)c1OC`: the growth was 36.8% with SR leukemia; 30.7% with RPMI-8226 leukemia; 97.1% with OVCAR-8 ovarian; 102% with OVCAR-5 ovarian; 99.5% with OVCAR-4 ovarian; 116% with SK-OV-3 ovarian. Also, the growth in the assay with OVCAR-3 ovarian was 72.1%; in the assay on HS 578T breast, 85.5%; with NCI/ADR-RES ovarian, 100%; in the assay on T-47D breast, 89%; in the assay with BT-549 breast, 81.6%; in the assay on MDA-MB-435 melanoma, 94.1%. In addition, the growth with SW-620 colon is 98.8%; with MCF7 breast, 43.9%; with HCT-116 colon, 40.8%; in the assay on HCC-2998 colon, 111%; in the assay with KM12 colon, 90%.

Turning to `Cc1cc(=O)n2nc(-c3cn(C)c4ccc(Cl)cc34)sc2n1`, the growth is 93% in the assay with SR leukemia; 94.5% with RPMI-8226 leukemia; 96.8% in the assay with OVCAR-8 ovarian; 93.8% with OVCAR-5 ovarian; 93.7% with OVCAR-4 ovarian; 84.3% in the assay with SK-OV-3 ovarian. Besides, the growth in the assay with HS 578T breast was 83.9%; in the assay with NCI/ADR-RES ovarian, 93.2%; in the assay with T-47D breast, 50.8%; with BT-549 breast, 108%; in the assay on MDA-MB-435 melanoma, 99%; in the assay on SW-620 colon, 97.6%. In addition, the growth in the assay on MCF7 breast is 14.5%; in the assay on HCT-116 colon, 86.3%; with HCC-2998 colon, 102%; with KM12 colon, 94.1%.

Consider `COc1ccc(OC)c([C@H]2c3[nH]c4ccccc4c3C[C@H]3C(=O)N(CCCCCCC(=O)NO)CC(=O)N23)c1`, for which the growth in the assay on SR leukemia was 36.7%; in the assay with RPMI-8226 leukemia, 60.4%; in the assay with OVCAR-8 ovarian, 73.9%; with OVCAR-5 ovarian, 100%; in the assay on OVCAR-4 ovarian, 80%; in the assay on SK-OV-3 ovarian, 86.2%. Further, the growth was 76.3% in the assay on OVCAR-3 ovarian; 93.5% with HS 578T breast; 99.5% in the assay with NCI/ADR-RES ovarian; 65% in the assay with T-47D breast; 107% with BT-549 breast; 85% in the assay with MDA-MB-435 melanoma. The growth was 72.5% in the assay with SW-620 colon; 72.2% with MCF7 breast; 66.8% with HCT-116 colon; 99.9% in the assay on HCC-2998 colon; 91.7% in the assay with KM12 colon.
